# Source: the supplement of paper PMC7595190
# Values without a mark were called inactive.
# Assays:
# Assay in all cases: CellTox Green cytotoxicity fluorescence relative to DMSO vehicle (fold of vehicle RFU); higher = more cell death (loss of membrane integrity), active = 2 or more
# [1] = tested on: CMK
# In short: (§1)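 Values are cytotoxicity, read as fluorescence from loss of membrane integrity and expressed as fold of the DMSO vehicle. MV4-11, CMK and Kasumi-1 cells at 4.0 × 10^4 per well received CellTox Green reagent at seeding and single Selleckchem apoptosis library compounds at final 0.01, 0.1 and 1 µM (vehicle 0.1% DMSO). Plates were incubated at 37 °C, 5% CO2 and read at 24, 48 and 72 h.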
# [2] = tested on: Kasumi-1
# In short: as §1
# [3] = tested on: MV4-11
# In short: as §1
SMILES,"CellTox Green cytotoxicity fluorescence ([1]; 0.01 µM, 24 h)","CellTox Green cytotoxicity fluorescence ([1]; 0.01 µM, 48 h)","CellTox Green cytotoxicity fluorescence ([1]; 0.01 µM, 72 h)","CellTox Green cytotoxicity fluorescence ([1]; 0.1 µM, 24 h)","CellTox Green cytotoxicity fluorescence ([1]; 0.1 µM, 48 h)","CellTox Green cytotoxicity fluorescence ([1]; 0.1 µM, 72 h)","CellTox Green cytotoxicity fluorescence ([1]; 1 µM, 24 h)","CellTox Green cytotoxicity fluorescence ([1]; 1 µM, 48 h)","CellTox Green cytotoxicity fluorescence ([1]; 1 µM, 72 h)","CellTox Green cytotoxicity fluorescence ([2]; 0.01 µM, 24 h)","CellTox Green cytotoxicity fluorescence ([2]; 0.01 µM, 48 h)","CellTox Green cytotoxicity fluorescence ([2]; 0.01 µM, 72 h)","CellTox Green cytotoxicity fluorescence ([2]; 0.1 µM, 24 h)","CellTox Green cytotoxicity fluorescence ([2]; 0.1 µM, 48 h)","CellTox Green cytotoxicity fluorescence ([2]; 0.1 µM, 72 h)","CellTox Green cytotoxicity fluorescence ([2]; 1 µM, 24 h)","CellTox Green cytotoxicity fluorescence ([2]; 1 µM, 48 h)","CellTox Green cytotoxicity fluorescence ([2]; 1 µM, 72 h)","CellTox Green cytotoxicity fluorescence ([3]; 0.01 µM, 24 h)","CellTox Green cytotoxicity fluorescence ([3]; 0.01 µM, 48 h)","CellTox Green cytotoxicity fluorescence ([3]; 0.01 µM, 72 h)","CellTox Green cytotoxicity fluorescence ([3]; 0.1 µM, 24 h)","CellTox Green cytotoxicity fluorescence ([3]; 0.1 µM, 48 h)","CellTox Green cytotoxicity fluorescence ([3]; 0.1 µM, 72 h)","CellTox Green cytotoxicity fluorescence ([3]; 1 µM, 24 h)","CellTox Green cytotoxicity fluorescence ([3]; 1 µM, 48 h)","CellTox Green cytotoxicity fluorescence ([3]; 1 µM, 72 h)"
c1ccc2c(CCNc3ccc(Nc4ccncc4)cc3)c[nH]c2c1 [Serdemetan],0.966,0.966,0.987,0.95,0.971,1.05,0.925,1.67,2.28 (active),0.983,0.933,0.904,0.969,0.964,0.955,1.01,1.45,1.77,0.97,0.948,0.953,0.929,0.918,0.946,1.21,3.08 (active),3.17 (active)
O=C1CCC(N2C(=O)c3ccccc3C2=O)C(=O)N1 (stereo unspecified) [Thalidomide],0.979,0.985,0.989,0.945,0.95,0.986,0.982,0.962,1.19,0.98,0.96,0.95,0.938,0.934,0.908,0.972,0.981,0.997,,,,,,,,,
COc1ccc(CCNCc2ccc(OCc3ccc(Cl)nc3)c(OC)c2)cc1OC,0.968,0.978,0.979,0.96,0.955,0.961,0.94,0.968,0.996,0.943,0.942,0.931,0.953,0.936,0.949,0.975,0.987,0.979,0.971,0.978,0.996,0.949,0.961,0.967,0.953,0.949,0.945
COc1ccc(C2=N[C@@H](c3ccc(Cl)cc3)[C@@H](c3ccc(Cl)cc3)N2C(=O)N2CCNC(=O)C2)c(OC(C)C)c1 [Nutlin-3],0.981,0.982,0.971,1,1.01,1.03,1.02,1.01,1.03,1.02,1.01,0.998,0.977,0.977,0.959,1.01,1.01,1.05,,,,,,,,,
COc1nc(-c2ccc3c(c2)OCO3)n(-c2ccc(NC(=O)CSc3ccccc3)cc2)n1 [SecinH3],1.03,1.04,1.05,0.992,0.997,0.985,0.996,1.01,1.01,1.02,1.03,1.04,1.02,1.02,1.01,0.941,0.989,1.02,,,,,,,,,
CC[C@@]1(O)C(=O)OCc2c1cc1n(c2=O)Cc2cc3cc(O)ccc3nc2-1 [(S)-10-Hydroxycamptothecin],0.964,1.06,1.19,1.56,2.2 (active),2.02 (active),0.988,1.01,0.878,0.962,0.972,0.997,0.972,1.07,1.27,0.98,1.23,1.59,,,,,,,,,
O=C1NC(=NCc2cccs2)S/C1=C\c1ccc2ncccc2c1,1.02,1.04,1.07,0.996,1,0.991,1.03,1.09,1.08,0.99,0.991,0.96,1.01,1.04,1,1.02,1.01,1.01,,,,,,,,,
N#CC(=Cc1ccc(-c2cc(Cl)ccc2Cl)o1)C(=O)Nc1cccc2ncccc12,0.949,0.938,0.947,0.993,0.99,0.992,1,1.05,1.03,1,0.958,0.958,0.998,0.979,0.979,0.939,0.916,0.917,1.01,0.987,0.982,0.998,0.992,1.01,0.969,0.985,0.984
